Shiga toxin inh: A qHTS for Small Molecule Inhibitors of Shiga Toxin. Vero cells, Shiga toxin protein synthesis inhibition reporter. inhibition, % at 38.7 µM. actives 9.2% (n = 290,000). AID 2315, 2010; in the data active = inhibition mostly above about 28%, no sharp cut-off; inactive = mostly below about 43%; note: 0% is about no effect
Cycloheximide cs: Cycloheximide Counterscreen for Small Molecule Inhibitors of Shiga Toxin; actives 12% (n = 300,000); cell reporter, cycloheximide protein synthesis inhibition counterscreen; max response, %; in the data active = max response mostly above about 13%, no sharp cut-off; inactive = mostly below about 14%; note: read at 38.3 µM for the half of the compounds with a filed dose; 0% is about no effect
Marburg entry inh: qHTS for inhibitors of binding or entry into cells for Marburg Virus. Marburg virus pseudotyped entry inhibition, cell reporter. Potency, µM (doses to about 37.8 µM), for inactives: at the top dose activity change, negative = inhibition, usual class: inhibitors. actives 1.8% (n = 300,000). AID 540276, 2011; calls by dose curve; tested in HEK293 cells; note: potency is the fitted concentration of half-maximal effect; % is set by controls: 0 for no effect and ±100 for the full control effect
LASV entry inh: qHTS for Inhibitors of binding or entry into cells for Lassa Virus | Lassa virus pseudotype entry inhibition, cell reporter | Potency, µM (doses to about 37.9 µM), for the others: at the highest dose activity change, negative = inhibition, most hits filed as inhibitors | actives 1.2% (n = 300,000); calls by dose curve; tested in HEK293 cells; note: potency is the fitted concentration of half-maximal effect; % is set by controls: 0 for no effect and ±100 for the full control effect; nearly all actives have a fitted effect of over 50% in size
* = called active by the depositor; [ ] = dose if it differs, or a comment. Only some compounds are listed: those with a hit (about 12% of all), similar ones and a draw of the others.

For Cc1ccc(NC(=O)CC(C)c2ccccc2)cc1S(=O)(=O)N1CCOCC1 (centres undefined) the results were Marburg entry inh inconclusive and LASV entry inh -13%.
`Cc1cc(NC(=O)c2ccc3nc(-c4ccccc4)c(-c4ccccc4)nc3c2)no1` gave Shiga toxin inh -9, Cycloheximide cs 1, Marburg entry inh inconclusive and LASV entry inh -40%[14.3 µM].
Screening CN(C(=O)C=Cc1ccco1)c1ccccc1 returned Marburg entry inh 24% and LASV entry inh 10%[46.1 µM].
For COc1ccccc1N(/N=C1\Sc2ccccc2C1=O)C(C)=O the results were Shiga toxin inh 60* and Cycloheximide cs 24*.
CCOC(=O)c1sc2ncn(CC(=O)Nc3ccc(C)cc3Br)c(=O)c2c1C was read as Marburg entry inh inconclusive and LASV entry inh 0%[46.1 µM].
Cc1ccc(N2C(=O)c3ccccc3C2Nc2ccccc2)nc1 (centres undefined) was read as Shiga toxin inh 30 and Cycloheximide cs 10.
`Cc1ccc2nc(NC(=O)COC(=O)c3ccccn3)sc2c1` gave Shiga toxin inh 119*, Cycloheximide cs 36*, Marburg entry inh 9%[46.1 µM] and LASV entry inh inconclusive.
`O=C(Nc1ccc(Cl)c(C(F)(F)F)c1)C(=O)N1CCCCC1` gave Shiga toxin inh 61, Cycloheximide cs 27*, Marburg entry inh 12% and LASV entry inh 0%.
Screening O=C(CN1C(=O)C2CCCCC2C1=O)Nc1nccs1 (centres undefined) returned Shiga toxin inh -4, Cycloheximide cs -5 and Marburg entry inh 0%[46.1 µM].
Screening O=C(COc1ccc(/C=N/NC(=O)c2cc3ccccc3o2)cc1Br)Nc1ccccc1 returned Shiga toxin inh 112*, Cycloheximide cs 53*, Marburg entry inh inconclusive and LASV entry inh inconclusive.
CCOC(=O)N1CCN(C(=O)c2ccccc2NC(C)=O)CC1 was read as Shiga toxin inh 72, Cycloheximide cs 24*, Marburg entry inh 7%[46.1 µM] and LASV entry inh -7%.
For Cc1cc(C)n2nc(-c3ccccc3)cc2n1 the results were Shiga toxin inh 77*, Cycloheximide cs 57*, Marburg entry inh 0%[46.1 µM] and LASV entry inh inconclusive.
Cc1ccc(S(=O)(=O)CCC(=O)NC2CCCC2)cc1 was read as Shiga toxin inh -8, Cycloheximide cs -1, Marburg entry inh 12%[46.1 µM] and LASV entry inh 3%[46.1 µM].
For O=C(Nc1ccnn1C1CCN(Cc2cc(Cl)ccc2O)CC1)c1cccnc1 the results were Shiga toxin inh -6, Cycloheximide cs -4, Marburg entry inh inconclusive and LASV entry inh 20%[46.1 µM].
Screening O=C(COC(=O)CCc1ccccc1)Nc1ncc(Cl)cc1Cl returned Shiga toxin inh -12, Cycloheximide cs -2, Marburg entry inh 9% and LASV entry inh 1%.
`c1ccc(CCNc2nc3ccccc3s2)cc1` gave Shiga toxin inh 85*, Cycloheximide cs 67*, Marburg entry inh inconclusive and LASV entry inh -19%.
For COc1cc2c3cc1Oc1cc(ccc1O)C[C@@H]1c4c(cc(OC)c(O)c4Oc4ccc(cc4)C[C@H]3N(C)CC2)CCN1C the results were Shiga toxin inh -13, Cycloheximide cs -3, Marburg entry inh 1.8µM* and LASV entry inh inconclusive.
Screening CCCNC(=O)OC[C@H]1O[C@H](CCON=Cc2ccc(C(=O)N3[C@H](C(=O)OC)CC[C@H](C)[C@@H]3c3ccc(C)cc3)cc2)C=C[C@H]1Oc1ccc(OC)cc1 returned Marburg entry inh -28%[14.2 µM] and LASV entry inh -24%[14.3 µM].
`Nn1c(SCC(=O)Nc2ccc3c(c2)OCCO3)nncc1=O` gave Shiga toxin inh 31*, Cycloheximide cs 16*, Marburg entry inh inconclusive and LASV entry inh 20%[46.1 µM].
Screening CCn1c(SCc2nc(-c3ccc(OC)c(OC)c3)no2)nnc1-c1cccs1 returned Shiga toxin inh 7, Cycloheximide cs 15*, Marburg entry inh -38% and LASV entry inh inconclusive.
Screening Cc1cccc(C)c1NC(=O)NC1(C(=O)NCC2CCCO2)CCCCC1 (centres undefined) returned Shiga toxin inh -2, Cycloheximide cs -7, Marburg entry inh -4%[46.1 µM] and LASV entry inh -8%[46.1 µM].
For O=S(=O)(Nc1cc(Sc2cccc3cccnc23)c(O)c2ccccc12)c1ccccc1 the results were Shiga toxin inh 53*, Cycloheximide cs 21, Marburg entry inh inconclusive and LASV entry inh 18µM*.
`Cc1cccc(C(=O)NNC(=O)c2ccccc2C)c1` gave Shiga toxin inh 24, Cycloheximide cs 14, Marburg entry inh inconclusive and LASV entry inh 22%.
Cc1ccc(N2CC(NC(=O)c3ccccc3C(F)(F)F)CC2=O)cc1C (centres undefined) was read as LASV entry inh -1%[46.1 µM].
`CC(C)CN(C)C(=O)CCc1nnc(Cc2ccc(-c3ccccc3)cc2)o1` gave Shiga toxin inh 38 and Cycloheximide cs 22*.
For CC(C)(C)c1ccc(-c2nnc(-c3ccccc3NC(=O)c3cccc(C(F)(F)F)c3)o2)cc1 the results were Marburg entry inh -4%[46.1 µM] and LASV entry inh 5%[46.1 µM].
`O=[N+]([O-])c1ccc(NC(c2ccccc2)c2ccc3cccnc3c2O)cc1` (centres undefined) gave Marburg entry inh 1.4µM* and LASV entry inh inconclusive.
Screening Cc1noc(C)c1COc1ccc(C(=O)Nc2ccccn2)cc1 returned Shiga toxin inh 89*, Cycloheximide cs 44*, Marburg entry inh -3%[46.1 µM] and LASV entry inh 10%[46.1 µM].
Screening Cc1sc2nc(C)n(/N=C/N(C)C)c(=O)c2c1C returned Shiga toxin inh -4, Cycloheximide cs 7, Marburg entry inh -1% and LASV entry inh 18%.
Screening Nc1ccc(-c2nc3cc(N)ccc3s2)cc1 returned Shiga toxin inh 67*, Cycloheximide cs 38*, Marburg entry inh inconclusive and LASV entry inh inconclusive.
Screening COCCNC(=O)c1c(NC(=O)c2cc(=O)c3cc(C)cc(C)c3o2)sc2c1CCCC2 returned Marburg entry inh 2%[46.1 µM] and LASV entry inh 21%[46.1 µM].
`COC(=O)c1ccc(Cn2nc([N+](=O)[O-])c(Br)c2C)cc1` gave Shiga toxin inh -11, Cycloheximide cs -1, Marburg entry inh inconclusive and LASV entry inh -2%.
CCOc1ccc(-c2nonc2NC(=O)c2oc3ccc(Cl)cc3c2C)cc1 was read as Marburg entry inh -14%[46.1 µM] and LASV entry inh 3%[46.1 µM].
For Cn1cc(CCNCc2cn[nH]c2-c2ccc(-c3ccccc3)cc2)cn1 the results were Shiga toxin inh 54*, Cycloheximide cs 31*, Marburg entry inh inconclusive and LASV entry inh inconclusive.
Cc1c(C(=O)NC(=S)NCC(C)C)oc2ccccc12 was read as Shiga toxin inh 35, Cycloheximide cs 17*, Marburg entry inh inconclusive and LASV entry inh 0%.
Screening Cc1ccccc1CNC(=O)c1nn(-c2ccccc2F)nc1CO returned Marburg entry inh 17%[46.1 µM] and LASV entry inh 19%[46.1 µM].
`CCOCCCNC(=O)C(NC(=O)C1CCC(C)CC1)C(C)C` (centres undefined) gave Marburg entry inh 1%[46.1 µM] and LASV entry inh 6%[46.1 µM].
Screening O=c1c2cc(N3CCOCC3)ccc2[nH]c(=S)n1Cc1ccccc1Cl returned Shiga toxin inh 3, Cycloheximide cs 4, Marburg entry inh 0%[46.1 µM] and LASV entry inh -3%[46.1 µM].
`CCn1c(SCC(=O)N2CCOCC2)nc2c([nH]c3ccccc32)c1=O` gave Shiga toxin inh -4 and Cycloheximide cs -3.
For CN(c1cccc(NC(=O)CN(c2cccc(Cl)c2)S(=O)(=O)c2ccc(Cl)cc2)c1)S(C)(=O)=O the results were Shiga toxin inh -15, Cycloheximide cs -1, Marburg entry inh inconclusive and LASV entry inh -19%.
